# Reference: PubChem BioAssay (NCI)
# This is part of a sample that, as a whole, favours compounds with a hit. Of some 83,000 tested, about 20% had one in any assay.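 Interpretation: 100, growth as untreated; towards 0, rising growth inhibition; 0, no net growth; 0 to -100, cell death. Compounds scoring below 10 were considered active.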 Calls of active or inactive are those of the source.
# Test system: HCT-116 colon
# Assay: NCI-60 one-dose screen, 48 h (100 = growth as untreated, 0 = no growth, -100 = all killed)
# Details: 10 µM
# Procedure: Growth inhibition of the HCT-116 human tumor cell line is measured as a screen for anti-cancer activity. Cells are grown in 96 well plates and exposed to the test compound for 48 hours. Compounds are tested at a single concentration, which is 10^-5 M for most compounds. The reported endpoint is percent growth (GI% or GIPRCNT), where numbers from 0 - 100% represent growth inhibition, and numbers from -100% - 0 represent cell death. For example, a value of 40 represents 60% growth inhibition. A value of 0 means no net growth occurred over the course of the experiment. A value of -40 indicates 40% of cells at the beginning of the experiment died by the end of the experiment. A value of -100 means all cells are dead at the end of the experiment.
# NCI-60 Human Tumor Cell Lines Screen was performed using the standard one-dose NCI protocol, which is described in more detail at https://dtp.cancer.gov/discovery_development/nci-60/default.htm.
# Compounds with GIPRCNT values below 10 were considered active. Activity score was based on GIPRCNT using the following formula: […]
# Score is 0 for GIPRCNT values of 100 or above, 50 for GIPRCNT values of 0, and 100 for GIPRCNT values of -100.
row,SMILES,growth
1,Clc1ccc(/C=C2\CCCC3=C2N=C2SC=NN2C3c2ccc(Cl)cc2)cc1 (stereo not given),5.7% (active)
2,NC(=O)CC1(c2ccccc2)CCCCC1,95.6% (inactive)
3,CCN(CC)CCCOCCCNc1cc(OC)cc2cccnc12,94.5% (inactive)
4,N=c1nc(N)ncn1-c1ccccc1,97.4% (inactive)
5,COc1cc(C)ccc1C(=O)c1ccc(C)cc1OC,24.8% (inactive)
6,CCOC(=O)C(=Cc1ccc(Br)cc1)C(=O)OCC,-80.4% (active)
7,CCn1cc(C(=O)O)c(=O)c2cnc(N3CCCC3)nc21,96.9% (inactive)
8,COc1ccc(-c2nn(-c3cccc(NC(=O)c4ccc5c(c4)OCCO5)c3)cc2-c2ccncc2)cc1Cl,15.3% (inactive)
9,O=C1OCC2=C1C(c1cccc(Cl)c1)c1cc3c(cc1N2CCO)OCCO3 (stereo not given),6.21% (active)
10,COc1cc(Cl)cc(-c2nn(-c3cccc(NC(=O)Nc4ccc(Cl)c(C(F)(F)F)c4)c3)cc2-c2ccncc2)c1,3.39% (active)
11,COc1cccc(NC(=O)c2sc3nc4c(cc3c2N)C(O)CCC4)c1 (stereo not given),12.3% (inactive)
12,CCOC(=O)N1C=CC2C=CC1C1C=CC=CC2N1C(=O)OCC (stereo not given),94.7% (inactive)
13,N#Cc1c(C#N)c(SSc2c(C#N)c(C#N)c(N)n2-c2ccccc2)n(-c2ccccc2)c1N,104% (inactive)
14,Cc1nc2c(c(=O)[nH]1)OCN(Cc1ccccc1)C2,100% (inactive)
15,O=S(=O)(Nc1ccccn1)c1ccc(N=Nc2ccc(O)c3ncccc23)cc1,10.6% (inactive)
16,CC(C)(C#N)Nc1ccccc1,101% (inactive)
17,COc1cc(-c2nc(Nc3nc4ccccc4s3)[nH]c(=O)c2C#N)cc(OC)c1O,94.7% (inactive)
18,Cc1cc(C)c(NC(=O)c2sc3nc4c(cc3c2N)C(=O)CCC4)c(C)c1,23.1% (inactive)
19,N#Cc1cccc(OCc2nc(N)nc(N)c2-c2ccc(Cl)c(Cl)c2)c1,12.1% (inactive)
20,CCCCCCc1cc(N=Nc2ccc(S(=O)(=O)Nc3cc(C)nc(C)n3)cc2)c(O)cc1O,86.3% (inactive)

row,SMILES,growth
1,Cc1ccc(CC#N)cc1C,93% (inactive)
2,O=C(Nc1cccc(-n2cc(-c3ccncc3)c(-c3ccc(O)c(Cl)c3)n2)c1)Nc1ccc(Cl)c(Cl)c1,1.72% (active)
3,O=C1/C(=C\c2ccccc2)CN(C(=O)c2ccccc2)C/C1=C\c1ccccc1,-81.4% (active)
4,COc1ccc(Cl)cc1-n1nnc(-c2nc3ccccc3[nH]2)c1N,55.4% (inactive)
5,COc1ccc(C2=NN(C(=O)c3ccc(S(C)(=O)=O)cc3)C(c3ccc(OC)c(OC)c3)C2)c(OC)c1 (stereo not given),82.7% (inactive)
6,COc1cccc(-c2cc(-c3cccc(NS(C)(=O)=O)c3)nc(N)c2C#N)c1O,24.7% (inactive)
7,CC(=O)c1cc(Br)ccc1O,112% (inactive)
8,CN1CC[C@@H](c2c(O)cc(O)c3c(=O)cc(-c4ccccc4Cl)oc23)[C@@H](O)C1,8.46% (active)
9,Cc1cc(N(CCCNc2ccnc3cc(Cl)ccc23)Cc2ccc3c(c2)OCO3)nc(N2CCOCC2)n1,3.52% (active)
10,O=C1/C(=C\c2ccc(F)cc2)CN(C(=O)c2ccc([N+](=O)[O-])cc2)C/C1=C\c1ccc(F)cc1,-72.7% (active)
11,CN(C)c1ccc(N=C2C=CC(=O)c3ccccc32)cc1,78.4% (inactive)
12,COc1cc(-c2cc(/C=C/C(=O)c3ccc(F)c(F)c3)[nH]n2)cc(OC)c1OC,29.3% (inactive)
13,c1ccc2c(-c3nc(N4CCOCC4)c4c5c(sc4n3)CCCCCC5)cccc2c1,109% (inactive)
14,COc1ccc(-c2nn(-c3cccc(NC(=O)Nc4ccc(Cl)c(C(F)(F)F)c4)c3)cc2-c2ccncc2)cc1Cl,8.61% (active)
15,CC(C)(Cl)CCC1=C(Cl)C(=O)c2ccccc2C1=O,17.2% (inactive)
16,O=C1N=NC2=C1c1c3ccccc3c(O)n1CC2,93.9% (inactive)
17,COc1ccc2c(c1)sc1nc(-c3ccccc3)c(-c3ccc(O)c(OC)c3)n12,33.2% (inactive)
18,CN(C)c1ccc(Cc2ccc(N(C)C)cc2Cl)c(Cl)c1,95.4% (inactive)
19,Cc1ccc(Nc2cc(C)nc(NCCCNc3ccnc4cc(Cl)ccc34)n2)cc1,-100% (active)
20,Cn1c([N+](=O)[O-])cnc1/C=C1\Oc2ccc(Cl)cc2C1=O,-46.6% (active)
